Screens: PubChem, National Center for Advancing Translational Sciences (NCATS)
TGFb inhibitor: qHTS for Inhibitors of TGF-b; HepG2 CAGA-GFP TGF-b/SMAD3 reporter, GFP fluorescence, 18 h; TGF-beta stimulated, 500 pg/mL final; Potency, µM (series often up to 46.1 µM), for inactives: at the highest dose activity, negative = inhibition, hits mostly inhibitors; 410,000 compounds, 1.2% hits; AID 588855, 2011; note: % is set by controls: 0 for no effect and ±100 for the full control effect; nearly all actives have a fitted effect of over 65% in size
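Inhibition was scored as loss of TGF-beta-induced (500 pg/mL final, 18 hours, 37 degrees C) GFP in HEPG2 cells carrying a CAGA-GFP reporter, in DMEM with 1% FBS. Well GFP was summed per cell; Activity was normalised to unstimulated and stimulated DMSO wells, then concentration-response fitting.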
KB-3-1 tox: qHTS assay for MDR1-selective chemotherapeutics: Primary screen using the parental adenocarcinoma cell KB-3-1; KB-3-1 viability, CellTiter-Glo ATP luminescence, 72 h; Potency, µM (top dose mostly 46.1 µM), most hits filed as cytotoxic; 400,000 compounds, 1.4% hits; AID 1347075, 2019; note: % is set by controls: 0 for no effect and ±100 for the full control effect; nearly all actives have a fitted effect of over 60% in size
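Luminescent ATP read-out (CellTiter-Glo) measures survival of drug-naive KB-3-1 cells after 72 h compound exposure at 37 °C. Titration series was screened from lowest to highest concentration, with DMSO vehicle plates as background controls.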
HT1080-NT tox: qHTS for induction of synthetic lethality in tumor cells producing 2HG: qHTS for the HT-1080-NT fibrosarcoma cell line; HT-1080-NT fibrosarcoma viability, CellTiter-Glo ATP luminescence, 48 h; AID 686970, 2013; 360,000 compounds, 1.6% hits; Potency, µM (doses to about 46.1 µM), for inactives: at the highest dose activity, negative = less viability, most hits filed as cytotoxic;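 note: NT is the 2HG producing partner of a matched IDH1 knockdown line; 0% = DMSO-treated cells and -100% = media-only wells without cells; nearly all actives have a fitted effect of over 55% in size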
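A 48-hour cytotoxicity screen used HT-1080-NT cells plated 2 hours before compound delivery. ATP-based CellTiter-Glo luminescence measured viability, normalized to DMSO and no-cell controls.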
HT1080 IDH1KD tx: qHTS for induction of synthetic lethality in tumor cells producing 2HG: qHTS for the HT-1080-IDH1KD cell line. HT-1080 IDH1 knockdown viability, ATP luminescence, 48 h. Potency, µM (titrated, usually from 46.1 µM), inactives show at the top dose activity, negative = toxicity, actives largely listed as cytotoxic. 360,000 compounds, 2% hits;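 note: 0% = DMSO wells and -100% = cell-free medium wells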
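% activity derives from luminescence (CellTiter-Glo), normalised to DMSO and no-cell wells. HT-1080-IDH1KD cells, 750/well, had 48 h compound exposure at 37 °C.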
KB-V1 MDR tox: qHTS assay for MDR1-selective chemotherapeutics: Primary screen using the drug-selected MDR subline cells KB-V1; KB-V1 MDR cells viability, CellTiter-Glo, 72 h; Potency, µM (highest dose often 46.1 µM), usual class: cytotoxic; 400,000 compounds, 3.4% hits; AID 1347076, 2019; note: % is set by controls: 0 for no effect and ±100 for the full control effect; nearly all actives have a fitted effect of over 60% in size
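qHTS viability screen in drug-selected KB-V1 MDR cells: 72 h compound treatment at 37 degrees C, ATP luminescence end point.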
HepG2 viability: qHTS for Inhibitors of TGF-b: Cytotox Counterscreen. HepG2 CAGA-GFP viability, ATP luminescence, 18 h. Potency, µM (top dose mostly 46.1 µM), without a hit: at the highest dose activity change, negative = cytotoxicity, usual class: cytotoxic. 410,000 compounds, 0.76% hits. AID 588856, 2011
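CellTiter-Glo luminescence gave cytotoxicity after 18 hours at 37 degrees C. The cells were HepG2 CAGA-GFP in 1% FBS DMEM, stimulated with 500 pg/mL TGF-beta after compound addition. %Activity was normalised to no-cell wells (complete cell-killing) and DMSO (no toxicity), and curves were fitted and classified.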
Starred values were filed as active, the others as inactive; i = inactive; ? = inconclusive; nt = no result shown; ! = a repeat was not active. Shown are actives, neighbours in structure and some others; about 6.6% of the full set was active somewhere. Calls come from the whole dose curve; as a rule, active = well fitted curve in the direction sought with a large enough effect; inconclusive = small, poorly fitted or top-dose-only effect, or another doubt; inactive = no such curve, though single readings can be large; an effect the other way counts as inactive or inconclusive. Potency is the fitted concentration of half-maximal effect.

SMILES	TGFb inhibitor	KB-3-1 tox	HT1080-NT tox	HT1080 IDH1KD tx	KB-V1 MDR tox	HepG2 viability
Cc1ccc(C)c(NC(=O)CN2CCSc3ccc(S(=O)(=O)N4CCCC4)cc32)c1	-10%	i	nt	nt	?	-14%
COc1ccc(C)cc1S(=O)(=O)n1cnc2ccccc21	6%	5.2µM*	1%	-10%	?	2%
CC(=O)c1c(C)[nH]c(C(=O)OCC(=O)Nc2ccccc2Cl)c1C	-27%	21µM*	-30%	-18%	4.6µM*	-25%
O=S(=O)(c1ccc(Br)cc1)c1nnn2c1nc(NCc1cccs1)c1sccc12	46%	i	nt	nt	i	8%
COc1ccc(-c2cc(C(=O)O)[nH]n2)cc1OC	1%	23µM*	-1%	-8%	i	-15%
COc1ccccc1-c1cc(C(=O)NN)[nH]n1	25%	i	21µM*	13µM*	i	7%
O=C(N/N=C/c1ccccn1)c1cc([N+](=O)[O-])cc([N+](=O)[O-])c1	4.5µM*	i	-11%	-9%	i	-52%
C=C(C)COc1ccc(-c2[nH]ncc2-c2ccccc2)c(O)c1	11µM*	i	?	?	?	-98%
Cc1ccc(-n2c(=O)c3c4c(sc3n(CC(=O)c3ccc(Cl)cc3)c2=O)CCC4)cc1C	-27%	i	nt	nt	?	-42%
CCCCN(CCCC)S(=O)(=O)c1ccc(C(=O)Nc2nnc(COC)o2)cc1	?	?	?	12µM*	?	-17%
CC(=O)NC12CC3CC(C1)CC(C(=O)N1CCN(S(=O)(=O)c4ccccc4C#N)CC1)(C3)C2	6%	i	9%	15%	i	9%
CC(C)c1ccc(NC(=O)C2(C)Cc3c(-c4cccc(C(F)(F)F)c4)ccnc3O2)cc1 (centres undefined)	11%	i	-3%	-22%	i	-21%
COc1cccc(Cn2cc(C(=O)c3ccc(Cl)cc3)c(=O)c3ccccc32)c1	?	i	nt	nt	i	-25%
CCOC(=O)C(Sc1nnc2c3ccccc3n(CC)c2n1)C(=O)OCC	-23%	?	-20%	-19%	13µM*	-10%
Cc1ccccc1CN(C)CCS(=O)(=O)c1cc(Cl)ccc1Cl	?	?	16µM*	13µM*	?	7%
Oc1ccc(NCc2ccccc2OCc2ccccc2)cc1	8.9µM*	i	-21%	?	i	11µM*!
O=C1OC(c2ccccc2)(c2ccc3cc(O)ccc3c2)c2ccccc21 (centres undefined)	?	?	13µM*	26µM*	?	-182%
COc1cc2nc(N3CCN(C(=O)OCc4ccccc4)[C@H](C(=O)NC(C)(C)C)C3)nc(N)c2cc1OC	4%	i	18µM*	?	i	-43%
Cc1cccc(NC(=O)Cn2nnc(C(=O)NCc3cccs3)c2N)c1C	1%	i	-18%	-14%	i	18µM*
Cc1cnccn1	?	i	nt	nt	i	-34%
COc1ccc(C(=O)Nc2cccc(C(=O)NCc3ccccc3)c2)cc1	-15%	i	-24%	?	?	-31%
